Compounds with a hit are over-represented: about 10% of the library has one in this group of screens.
NPR1 antag – Natriuretic polypeptide receptor (hNpr1) antagonism - Primary qHTS. hit rate 1.6% among 76,000. Atrial natriuretic peptide receptor 1 (Homo sapiens), P16066. AID 1347048, 2019. Potency, µM (titrated, usually from 46.3 µM), inactives show at the top dose activity change, negative = inhibition, usual class: inhibitors. HEK293 hNpr1 GloSensor cGMP, ANP-stimulated luminescence; calls by dose curve; note: nearly all actives have a fitted effect of over 60% in size
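Compound pre-incubated 30 min at room temperature on GloSensor-loaded HEK293 cells stably carrying hNpr1 and the pGS-40F cGMP biosensor. Stimulation uses hNppA at 0.1 nM final; luminescence is taken at baseline and 20 min post-agonist.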
NIH3T3 tox – Cytotoxic Profiling in NIH 3T3 Cell Line of Diverse Libraries Using Quantitative High-Throughput Screening. NIH 3T3 viability, CellTiter-Glo ATP luminescence, 48-72 h. Potency, µM (doses to about 96.7 µM), for the others: at the highest dose activity change, negative = cytotoxicity, hits mostly inhibitors. hit rate 4.3% among 94,000; note: nearly all actives have a fitted effect of over 55% in size
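Luminescent ATP readout (CellTiter-Glo, 10 min RT) after 48 or 72 hr compound exposure of NIH 3T3 cells seeded at 400 cells/well in 1536-well format; quantitative HTS.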
HEK293 tox – Cytotoxic Profiling in HEK 293 Cell Line of Diverse Libraries Using Quantitative High-Throughput Screening. AID 1345083, 2018. hit rate 6.6% among 94,000. Potency, µM (top dose mostly 115 µM), for the others: at the top dose activity change, negative = cytotoxicity, most hits filed as inhibitors. HEK 293 viability, ATP luminescence (CellTiter-Glo), 48-72 h; note: nearly all actives have a fitted effect of over 60% in size
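HEK 293 seeded at 250 cells/well receive compound via pintool. After 48 or 72 hr at 37 degree Celsius, 5% CO2 and 95% humidity, CellTiter-Glo is dispensed and luminescence read following 10 min at room temperature.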
GPT2 inhibitor – Primary qHTS assay for inhibitors of Glutamate pyruvate transaminase 2 (GPT2); hit rate 0.25% among 100,000; Potency, µM (series often up to 57.7 µM), for inactives: at the top dose activity change, negative = inhibition, hits mostly inhibitors; Alanine aminotransferase 2 (Homo sapiens), Q8TD30; Recombinant GPT2, coupled pyruvate oxidase/HRP Amplex Red fluorescence; note: nearly all actives have a fitted effect of over 60% in size
Target sequence (Q8TD30 whole entry, looked up): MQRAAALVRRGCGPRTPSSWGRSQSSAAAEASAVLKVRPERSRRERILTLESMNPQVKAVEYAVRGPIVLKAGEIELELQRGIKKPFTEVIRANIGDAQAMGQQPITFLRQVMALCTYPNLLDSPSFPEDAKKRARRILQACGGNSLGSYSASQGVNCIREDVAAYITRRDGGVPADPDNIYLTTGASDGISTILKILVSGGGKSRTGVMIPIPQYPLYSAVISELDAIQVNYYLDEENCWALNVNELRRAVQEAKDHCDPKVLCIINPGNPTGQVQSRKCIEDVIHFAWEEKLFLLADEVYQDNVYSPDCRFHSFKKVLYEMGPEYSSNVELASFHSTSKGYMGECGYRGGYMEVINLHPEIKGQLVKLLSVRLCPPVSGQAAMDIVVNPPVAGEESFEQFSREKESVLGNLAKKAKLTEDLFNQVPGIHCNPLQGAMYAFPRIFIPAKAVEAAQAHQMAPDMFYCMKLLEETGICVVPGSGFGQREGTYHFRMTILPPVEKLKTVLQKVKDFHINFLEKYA
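Inhibition is scored from Amplex Red fluorescence generated when pyruvate oxidase and HRP act on pyruvate released by GPT2. Reactions contain 10ng/uL enzyme, 250uM a-KG and 2mM L-alanine and run 30 min at room temperature.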
Luciferase inh – Firefly luciferase inhibition profiling of diverse chemical library using quantitative high-throughput screening; Luciferin 4-monooxygenase (Photinus pyralis), P08659; purified P. pyralis luciferase, luminescence, biochemical; Potency, µM (titrated, usually from 115 µM), most hits filed as inhibitors; hit rate 2.5% among 76,000; note: nearly all actives have a fitted effect of over 65% in size
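Cell-free enzyme assay, 10nM P. pyralis luciferase, luciferin and ATP each at 10uM. Inhibition profiled over a 6-point titration, read as luminescence.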
* = called active by the depositor; i = inactive; ? = inconclusive; · = no result given; [ ] = remark or other dose. Unless noted, calls come from the whole dose curve; as a rule, active = well fitted curve in the direction sought with a large enough effect; inconclusive = small, poorly fitted or top-dose-only effect, or another doubt; inactive = no such curve, though single readings can be large; an effect the other way counts as inactive or inconclusive. % is set by controls: 0 for no effect and ±100 for the full control effect; potency is the fitted concentration of half-maximal effect.

SMILES	NPR1 antag	NIH3T3 tox	HEK293 tox	GPT2 inhibitor	Luciferase inh
COc1ccc(NC(=O)c2ccc3c(c2)NC(C)(COc2ccccc2)CO3)cc1OC (stereo not given)	-17%[70.6 µM]	?	?	2%[88.5 µM]	i
COc1ncccc1CN1CCC2(CC1)Cc1ccccc1CNC2=O	·	-6%	-12%	i	·
O=C1c2cnc(-c3cc4ccccc4o3)nc2OCCN1CC1CC1	1.4µM*	?	?	?	?
Cc1cn2nc(-c3nc(C4CCCN(C(=O)c5ccccc5F)C4)no3)cc2c(=O)[nH]1 (stereo not given)	3%	-23%	?	-2%	?
COc1ccc(CN(Cc2ccc(OC)cc2)[C@@H]2CO[C@H](CNC(=O)CC(C)(C)C)[C@H]2O)cc1	1%	?	71µM*	-3%	i
CN(Cc1ccc(-c2ccccc2)cc1)C(=O)Cc1ccc(F)cc1	-24%[70.6 µM]	35µM*	50µM*	0%[88.5 µM]	i
O=S(=O)(Cc1ccccc1F)N1CCC(Cc2nc(-c3ccncc3)n[nH]2)C1 (stereo not given)	·	?	?	-3%	·
Cc1ccc(NC(=O)c2nc3sccn3c2-c2ccncc2)cc1	·	?	112µM*	-3%[88.5 µM]	·
Cc1ccc(-c2cc3c(=O)n(CCNC(=O)Cc4cccc(F)c4)ccn3n2)cc1C	?	?	-18%	1%	3.5µM*
CC(C)c1cccc(NC(=O)c2ccc3c(c2)N(C)C2CCCCN2C3=O)c1 (stereo not given)	-6%	?	28µM*	i	i
CC(C)NC(=O)N(C1CC1)C1CCOC2(CCN(C(=O)CCCc3ccccc3)CC2)C1 (stereo not given)	-17%	?	?	i	?
O=C(NCC1CC1)c1nc2c(o1)CCN(Cc1cccs1)CC2	-14%[70.6 µM]	-23%[138 µM]	?	i	71µM*
Cc1cc(C)cc(C(=O)NC2CCCN(c3cc(-c4ccc(F)cc4)[nH]n3)C2)c1 (stereo not given)	-10%	?	45µM*	-27%	i
Cc1ccsc1CN1CCOc2cc([S+](=O)([O-])Nc3ccccc3)ccc2C1	?	45µM*	63µM*	3%[88.5 µM]	i
O=C(Nc1ccc(Oc2ccccc2)cc1)N[C@H]1CO[C@H]2[C@@H]1OC[C@H]2OC(=O)Nc1cccc(C(F)(F)F)c1	-15%	-34%	-32%	-9%	i
COc1cccc(CNC(=O)c2ccc3nnc(-c4c(C)cccc4C)n3c2)c1	·	-23%	-7%	-8%	·
CC1(c2ccccc2)N(Cc2ccc(O)cc2)C(=O)OC12CCN(C(=O)c1cccnc1)CC2 (stereo not given)	3%	32µM*	i	4%	i
Fc1ccc(Cc2nc3nccc(-c4ccc5c(c4)OCCCO5)n3n2)cc1	-2%	?	45µM*	-3%	?
CN1CCN(C(=O)c2ccc3nnc(-c4cccc(C(F)(F)F)c4)n3c2)CC1	·	-16%	5%	i	·
O=C(C[C@@H]1CCNC[C@@H]1Cc1cc(COc2ccccc2)on1)N1CCC(n2c(=O)[nH]c3ccccc32)CC1	6%	-1%	-7%	-8%	i
COc1ccccc1-c1cccc(CN2CCC(N[S+](=O)([O-])c3ccccc3)CC2)c1	·	32µM*	40µM*	i	·
CCOC(=O)c1cccc(NC(=O)C2=CC(C)(C)Oc3ccc(OC)cc32)c1	·	28µM*	25µM*	·	·
COCCCn1c(=O)c(C(=O)N2CCN(c3ncccn3)CC2)nc2cccnc21	·	3%	i	-1%	·
COc1ccc(C(=O)N2CCC3(CC2)N=C(c2ccccc2)NO3)cc1OC	1%	i	7%	i	i
Cc1ccc(-n2nc(C)c([C@@H]3C=C[C@@H](N)C3)c2C)cc1Cl	3%[70.6 µM]	28µM*	40µM*	i	71µM*
CCCN1C(=O)CCc2cc(NC(=O)c3ccc(C)s3)ccc21	-10%	?	35µM*	-2%	?

Bioassay records as filed in PubChem.
